target: C17orf89; test: pooled miR-30 sensor sort-seq; sequence = guide strand; details: shRNA

Row | Sequence | sensor-assay potency score (higher = more potent)
1 | CAGAAGTCCTTACTCAGGCGGC | -1.6
2 | AAGTCCTTACTCAGGCGGCCGC | -1.52
3 | TCCCGCGCGCAGAAGTCCTTAC | -1.42
4 | TCGCACGCGGCCCCACACCGCT | -1.58
5 | TTACTCAGGCGGCCGCCCGGGG | -1.34
6 | TCGAACTCCCGCGCGCAGAAGT | -1.83
7 | TACGCCGCGGCCTCGGCCCCGC | -1.68
8 | TTGGCCGCAGCGGCGAAGCAGC | -1.67
9 | AGGCCTGCACGCACCTGCCGTA | -1.48
10 | TTCTTGGCCGCAGCGGCGAAGC | -1.54
11 | TCTTCTTGGCCGCAGCGGCGAA | -1.65
12 | AGGGCCTCGAACTCCCGCGCGC | -1.88

target: C18orf34; test: as above; details: shRNA

Row | Sequence | sensor-assay potency score (higher = more potent)
13 | TACACTGTTATCTGAACTGTGT | 0.065
14 | TTGTCGAGACTTCTGATTCTTT | -0.716
15 | TTGAAGTTCCTGATTCTGCTTA | 0.774
16 | TTTTTTATTGTCTTCCGTCAGT | -0.408
17 | TTGTCTTACTTTTAGTTGCTTC | -0.608
18 | TTCTTCATTAACTTTTCTGTGT | 0.0915
19 | TAGTTTTTTCTGAAGCACCATT | -0.995
20 | TATTCTTTCTTGATCTCTGTTG | -0.0146
21 | TTTTGTTGACACAAGGTGCTGG | 0.854
22 | TAATTCTATAACATCACTCAAA | -0.981
23 | TTCATCTTCTAGTTGAAGCAGA | -0.375
24 | TTTCATCTCTCTTTTCTCCTGG | 0.616

target: C18orf56; test: as above; details: shRNA

Row | Sequence | sensor-assay potency score (higher = more potent)
25 | TCGGTATTCGGCATGCAGGCGC | -0.876
26 | TTTAGTCCTAACCTCAATCCTG | -0.687
27 | TAGTCCTAACCTCAATCCTGCC | -1.52
28 | ACACACAGCAGCGACAGCCGGG | -1
29 | TATTTTGATCATTGCTGCCTTT | -0.437
30 | TATCTCTTCATCTGGGACCTGG | -0.00491
31 | TAGAATTATCTCTTCATCTGGG | 0.794
32 | ATGCAGGCGCGCTACAGCCTGA | -1.57
33 | TTAGTATTTTGATCATTGCTGC | -0.0513
34 | TTAGGGACGTGACTGGCGCGGG | -1.11
35 | TCTAATGCATCCTATATCCAGT | -0.446
36 | TTAGTCCTAACCTCAATCCTGC | -0.842

target: C19orf26; test: as above; details: shRNA

Row | Sequence | sensor-assay potency score (higher = more potent)
37 | TGAGTCACACTCGTGGATGGTG | -0.617
38 | TCGTGGATGGTGACAATCTTGA | -1.35
39 | TTGTCCAGGTAGGTGGTGGTGG | -0.893

Reference: the OligoGym collection
